Screening data: PubChem BioAssay, several laboratories
Rows were chosen to be rich in hits. Some 1.2% of all compounds tested hit in one or more screens of this group.
TcdB inh – TcdB glycohydrolase inhibition. P18177. TcdB glycohydrolase enzymatic assay, plate reader. inhibition, % at 9.99 µM. actives 0.24% (n = 350,000); in the data active = inhibition above about 10%
Target sequence (P18177 whole entry, looked up): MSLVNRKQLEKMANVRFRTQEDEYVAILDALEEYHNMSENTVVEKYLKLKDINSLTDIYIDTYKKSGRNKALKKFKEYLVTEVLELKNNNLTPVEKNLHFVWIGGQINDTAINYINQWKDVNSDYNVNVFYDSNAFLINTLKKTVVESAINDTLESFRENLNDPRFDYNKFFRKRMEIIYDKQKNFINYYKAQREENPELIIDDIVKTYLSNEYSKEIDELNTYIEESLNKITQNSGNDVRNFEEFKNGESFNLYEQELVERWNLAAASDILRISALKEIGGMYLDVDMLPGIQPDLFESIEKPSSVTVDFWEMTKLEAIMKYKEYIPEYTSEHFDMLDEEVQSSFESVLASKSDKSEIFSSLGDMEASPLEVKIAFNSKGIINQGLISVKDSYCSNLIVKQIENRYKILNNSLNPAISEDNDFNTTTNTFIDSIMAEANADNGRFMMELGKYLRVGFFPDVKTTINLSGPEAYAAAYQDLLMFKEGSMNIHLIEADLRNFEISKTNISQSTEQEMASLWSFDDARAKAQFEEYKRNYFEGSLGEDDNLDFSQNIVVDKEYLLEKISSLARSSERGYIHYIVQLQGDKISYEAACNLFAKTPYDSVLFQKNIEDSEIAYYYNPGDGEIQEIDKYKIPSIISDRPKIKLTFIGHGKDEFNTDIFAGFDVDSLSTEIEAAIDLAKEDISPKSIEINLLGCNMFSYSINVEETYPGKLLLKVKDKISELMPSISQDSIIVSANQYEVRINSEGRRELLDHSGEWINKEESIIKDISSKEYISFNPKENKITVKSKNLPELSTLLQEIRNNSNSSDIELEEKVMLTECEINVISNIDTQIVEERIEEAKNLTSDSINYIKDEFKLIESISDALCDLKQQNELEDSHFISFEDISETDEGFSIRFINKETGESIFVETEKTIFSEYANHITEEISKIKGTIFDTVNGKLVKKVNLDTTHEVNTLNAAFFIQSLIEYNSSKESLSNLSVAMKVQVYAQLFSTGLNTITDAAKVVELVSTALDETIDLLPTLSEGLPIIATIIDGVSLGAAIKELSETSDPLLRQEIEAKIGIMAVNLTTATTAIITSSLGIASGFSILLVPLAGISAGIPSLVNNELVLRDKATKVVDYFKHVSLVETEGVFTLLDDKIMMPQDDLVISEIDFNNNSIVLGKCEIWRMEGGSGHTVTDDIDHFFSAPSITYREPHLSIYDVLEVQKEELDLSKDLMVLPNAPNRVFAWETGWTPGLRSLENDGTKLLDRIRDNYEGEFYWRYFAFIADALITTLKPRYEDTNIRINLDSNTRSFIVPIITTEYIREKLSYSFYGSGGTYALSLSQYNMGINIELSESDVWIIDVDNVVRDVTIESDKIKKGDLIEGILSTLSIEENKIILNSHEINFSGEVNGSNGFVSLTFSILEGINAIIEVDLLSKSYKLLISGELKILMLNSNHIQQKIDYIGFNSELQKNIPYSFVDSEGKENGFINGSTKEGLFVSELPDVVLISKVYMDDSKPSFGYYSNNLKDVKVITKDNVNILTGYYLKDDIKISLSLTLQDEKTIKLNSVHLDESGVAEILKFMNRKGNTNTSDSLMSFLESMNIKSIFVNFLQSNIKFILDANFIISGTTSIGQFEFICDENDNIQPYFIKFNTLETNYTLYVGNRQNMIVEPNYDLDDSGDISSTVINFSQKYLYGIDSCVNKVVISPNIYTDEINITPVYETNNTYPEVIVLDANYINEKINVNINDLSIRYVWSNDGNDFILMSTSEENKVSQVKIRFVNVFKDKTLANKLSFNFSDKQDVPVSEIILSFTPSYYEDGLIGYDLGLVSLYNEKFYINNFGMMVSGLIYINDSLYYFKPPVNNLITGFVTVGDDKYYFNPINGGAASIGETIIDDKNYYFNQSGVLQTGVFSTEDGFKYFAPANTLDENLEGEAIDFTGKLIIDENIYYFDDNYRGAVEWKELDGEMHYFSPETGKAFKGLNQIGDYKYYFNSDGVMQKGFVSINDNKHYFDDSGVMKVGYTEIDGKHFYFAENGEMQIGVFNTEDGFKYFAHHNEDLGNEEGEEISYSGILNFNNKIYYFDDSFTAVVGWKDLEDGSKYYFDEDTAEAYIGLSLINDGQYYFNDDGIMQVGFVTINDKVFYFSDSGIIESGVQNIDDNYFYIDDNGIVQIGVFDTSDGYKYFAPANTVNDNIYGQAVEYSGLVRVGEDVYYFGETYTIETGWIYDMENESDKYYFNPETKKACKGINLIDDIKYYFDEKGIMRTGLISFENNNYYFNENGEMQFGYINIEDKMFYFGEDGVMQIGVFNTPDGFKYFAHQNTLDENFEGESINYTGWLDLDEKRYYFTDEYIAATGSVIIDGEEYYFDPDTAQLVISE
Sa RN4220 lethal – S. aureus RN4220 growth inhibition. OD600, 16 h. inhibition, % (concentration not given with the values). actives 0.33% (n = 330,000); in the data active = inhibition above about 85%;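 also: plate controls were untreated cells for no effect and reference antibiotic for full effect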
PfHsp40 yeast – restores yeast growth despite PfHsp40 toxicity; S. cerevisiae expressing PfHsp40, growth rescue, ATP luminescence; growth rescue, % at 12.5 µM; actives 0.68% (n = 340,000); AID 504582; in the data active = growth rescue above about 28%, passing the limit was not always enough;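 also: yeast W303a lacking pdr1 and pdr3 grown in galactose medium; growth measured after three days at 30 °C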
PrP UTR inh – inhibition of PrP 5' UTR reporter expression; inhibition, % (test concentration not listed); actives 0.35% (n = 340,000); AID 488862; cell-based PrP 5' UTR mRNA reporter, plate reader; in the data active = inhibition above about 52%; also: 0 = median of the neutral control wells
ugtP null kill – compounds lethal to S. aureus RN4220 ugtP deletion mutant | OD600 growth, 16 h | growth inhibition, % (concentration not given with the values) | actives 0.54% (n = 330,000) | AID 1259309; in the data active = growth inhibition above about 68%;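 also: plate controls were untreated wells for no effect and antibiotic for full effect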
The depositor's hits bear a star; . = not tested or not shown; ! = not confirmed by another sample.

SMILES	TcdB inh	Sa RN4220 lethal	PfHsp40 yeast	PrP UTR inh	ugtP null kill
O=C(c1cnccn1)N1CC(=O)N2[C@H](CO)[C@@H](c3ccc(C#CC4CCCCC4)cc3)[C@H]2C1	0	.	.	.	.
CC(=O)NC(c1ccc(C)cc1)c1cc([N+](=O)[O-])c2cccnc2c1O (stereo not drawn)	0	64	221*	-23	64
C/C(CCc1ccccc1)=N\NC(=O)C1C2CCCCC21 (stereo not drawn)	11*	.	1	-10	.
O=[N+]([O-])c1cc(Cl)c2cccnc2c1O	2	99*	142*	-21	100*
C[C@@H]1CN([C@@H](C)CO)C(=O)c2cc(C#CC3CCCCC3)cnc2O[C@@H]1CN(C)C(=O)c1ccncc1	1	.	.	.	.
CO[C@H]1CN(C)C(=O)c2cc(NC(=O)NC(C)C)ccc2OC[C@@H](C)N(C(=O)CC2CC2)C[C@H]1C	0	.	.	.	.
Cc1noc(C)c1NC(=O)N(C)C[C@@H]1OCCCC[C@@H](C)Oc2ccc(NC(=O)Nc3ccc(C(F)(F)F)cc3)cc2C(=O)N([C@@H](C)CO)C[C@H]1C	1	.	.	.	.
Cc1ccc(-c2cc(C(=O)OC3CCOC3=O)c3ccccc3n2)c(C)c1 (stereo not drawn)	18*	18	3	-24	7
Cc1nnc(SCC2=C(C(=O)O)N3C(=O)C(NC(=O)c4cccc(F)c4F)C3SC2)s1 (stereo not drawn)	-1	100*	0	-9	101*
COc1cc(OC)c(NC(=O)C(=O)CC(=O)c2ccc(C)cc2C)cc1Cl	1	85*	1	10	69
Cc1ccc(C(=O)NN=Cc2ccc([N+](=O)[O-])s2)cc1	.	2	.	.	33
COc1ccc(S(=O)(=O)Nc2ccc3c(c2)CC(=O)N([C@H](C)CO)C[C@@H](C)[C@@H](CN(C)C(=O)NC(C)C)O3)cc1	1	.	.	.	.
O=[N+]([O-])c1cc(F)c2cccnc2c1O	0	30	73*	-7	23
Cc1ccc(N(C(=O)c2ccccc2Cl)C2=NC(C)CS2)c(C)c1 (stereo not drawn)	1	2	0	-49	88*
C[C@@H]1CCCCO[C@H](CN(C)C)[C@@H](C)CN([C@H](C)CO)C(=O)c2cc(NS(=O)(=O)c3ccc(Cl)cc3)ccc2O1	1	.	.	.	.
CCC(=NNC(=S)NC(C)C)c1ccc(OC)c(OC)c1	.	4	.	.	7
O=C(NN=Cc1cc2c(cc1[N+](=O)[O-])OCO2)c1cccnc1	.	0	.	.	-1
O=C(CC1CC1)Nc1ccc2c(c1)[C@H]1C[C@H](CC(=O)N3CCCCC3)O[C@@H](CO)[C@H]1O2	1	.	.	.	.
CCCC(=O)N1CC2(C1)CN(C(=O)CN1CCOCC1)[C@@H](CO)c1c2c2ccc(OC)cc2n1C	-1	.	.	.	.
COc1cccc(-c2sc3ccc(OC)cc3c2-c2ccc(OC)cc2F)c1	0	-1	1	-39	90*
C[C@@H]1CN([C@H](C)CO)C(=O)c2cc(NS(=O)(=O)c3ccccc3)ccc2O[C@@H]1CN(C)CC1CC1	0	.	.	.	.
O=[N+]([O-])c1ccc2[nH]nc(-c3ccccc3)c2c1	.	-6	41*	-8	-28
NS(=O)(=O)c1ccc(Nc2c([N+](=O)[O-])cncc2[N+](=O)[O-])cc1	2	96*	-1	-4	90*
C[C@@H]1CN([C@@H](C)CO)C(=O)c2cccc(N(C)C)c2O[C@@H]1CN(C)Cc1ccc(Oc2ccccc2)cc1	-2	.	.	.	.
S=C(NN=Cc1ccccc1Cl)Nc1ccccc1	.	-3	.	.	91*
SMILES	TcdB inh	Sa RN4220 lethal	PfHsp40 yeast	PrP UTR inh	ugtP null kill
CCCCCCCCCn1c2c(c(=N)c3c1CCC3)CCCC2	.	100*	6	-14	100*
CS(=O)(=O)n1nc(-c2ccc(Cl)cc2)nc1N	0	5	0	-25	5
COc1cc(NC(=O)CCc2nnc3ccc(N4CCN(c5cccc(OC)c5)CC4)nn23)cc(OC)c1	1	2	-1	-20	-5
COCC(=O)Nc1ccc2c(c1)OC[C@H](C)N(C(=O)Cc1ccccn1)C[C@@H](C)[C@H](OC)CN(C)C2=O	0	.	.	.	.
S=C1NCC(c2ccccc2)N1CCCCC1CCCCC1 (stereo not drawn)	.	14	.	.	34
CN(C)CC(=O)N[C@@H]1CC[C@H](CCNC(=O)C2CCCCC2)O[C@H]1CO	0	.	.	.	.
O=[N+]([O-])c1ccc(Oc2ccc(S(=O)(=O)Nc3ccccc3)cc2)cc1	.	4	388*	-20	44
NC1=NCC(Cc2ccc(O)cc2)N1CCc1cccc2ccccc12 (stereo not drawn)	.	76	.	.	100*!
COc1cccc2[nH]c3c(N4CCCCC4)ncnc3c12	.	5	2	-18	-10
CNC[C@@H]1Oc2c(NC(=O)Nc3c(C)noc3C)cccc2C(=O)N([C@H](C)CO)C[C@@H]1C	-1	.	.	.	.
O=C(CSc1ccc(-c2ccccn2)nn1)N1CCCc2ccccc21	0	10	473*	42	3
Cc1ccc(C=Nn2c(C3CCCCC3)n[nH]c2=S)cc1	.	3	.	.	-2
O=[N+]([O-])c1ccc(NN=Cc2c[nH]c3ccccc23)c(S(=O)(=O)Nc2ccc(Cl)cc2)c1	.	81	.	.	99*
O=C(O)CSc1nnc(COc2cccc3ccccc23)n1Cc1ccccc1	1	6	0	-22	6
Cc1noc(C)c1S(=O)(=O)Nc1ccc2c(c1)CC(=O)N([C@H](C)CO)C[C@@H](C)[C@H](CN(C)S(=O)(=O)c1cn(C)cn1)O2	0	.	.	.	.
Cc1ccc(OCC(=O)NC(=S)Nc2ccc(S(=O)(=O)Nc3cc(C)on3)cc2)c(Br)c1	1	5	73*	-24	-3
CCOc1ccc2nc(SCC(=O)N3c4ccccc4Sc4ccccc43)sc2c1	.	-3	0	-16	26
COc1ccc(S(=O)(=O)N(C)C[C@@H]2Oc3c(NC(=O)Nc4ccc(C(F)(F)F)cc4)cccc3C(=O)N([C@H](C)CO)C[C@@H]2C)cc1	1	.	.	.	.
CC(=NNc1ccccn1)c1ccc(OC(F)F)cc1	.	3	.	.	93*
O=[N+]([O-])c1cc([N+](=O)[O-])c2cccnc2c1Oc1ccccc1O	0	18	0	21	2
O=C(CCCNC(=O)c1ccc(Cl)cc1)OCc1cccc(Br)c1	0	-1	277*	-15	2
CNC(=O)C[C@@H]1CC[C@H]2[C@H](COc3ccc(NS(=O)(=O)c4ccccc4C)cc3C(=O)N2C)O1	11*	.	.	.	.
COc1ccccc1C1CC(=O)Nc2cc3c(cc21)OCCO3 (stereo not drawn)	4	7	1	10	-8
CC(C)(C)c1ccc(C(=O)NNC(=S)NC(=O)c2cccnc2)cc1	-1	70	109*	9	36
Cc1ccc2nc(-c3ccc(O)c(O)c3)cn2c1	0	.	-1	21	.
Cc1ccnc(N2C(=O)c3ccccc3C2=O)c1	15*	1	-2	2	10
C[C@@H]1CCCCO[C@@H](CN(C)C)[C@H](C)CN([C@@H](C)CO)C(=O)c2cc(NC(=O)c3ccccc3)ccc2O1	-1	.	.	.	.
CC(C)(C)c1ccc2c(c1)OC(C(=O)NN=Cc1ccc([N+](=O)[O-])o1)CO2 (stereo not drawn)	.	100*	.	.	100*
